HT1080 IDH1KD tx: toxicity to HT-1080 IDH1 knockdown cells (counter line) | HT-1080 IDH1 knockdown viability, ATP luminescence, 48 h | Potency, µM (series often up to 46.1 µM), inactives show top-dose activity, negative = toxicity, hits mostly cytotoxic | 360,000 tested, 2% active | AID 686971;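 also: 0% = DMSO wells and -100% = cell-free medium wells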
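Knockdown cells (IDH1KD HT-1080) received compounds 2 h after plating at 750 cells/well and were kept 48 h at 37 °C in 5% FBS RPMI. A CellTiter-Glo luminescence read gave % activity for curve fitting.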
HT1080-NT tox: kills 2HG-producing HT-1080-NT fibrosarcoma cells. 360,000 tested, 1.6% active. HT-1080-NT fibrosarcoma viability, CellTiter-Glo ATP luminescence, 48 h. Potency, µM (titrated, usually from 46.1 µM), inactives show at the top dose activity, negative = less viability, most hits filed as cytotoxic. AID 686970;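 also: NT is the 2HG producing partner of a matched IDH1 knockdown line; 0% = DMSO-treated cells and -100% = media-only wells without cells; nearly all actives have a fitted effect of over 55% in size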
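750 cells/well, RPMI + 5% FBS; 2 h settle, compound pin-transfer, 48 h at 37 degrees C. CellTiter-Glo 10 min RT, luminescence. Normalized to DMSO and media-only wells.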
SW480 rerep: induces DNA re-replication in SW480 colon adenocarcinoma cells | SW480 DNA re-replication, Hoechst DNA content imaging, 48 h | Potency, µM (doses to about 46.1 µM), for the others: at the highest dose re-replication activation, usual class: activators | 340,000 tested, 1.8% active; also: % of control where 0% means no effect; nearly all actives have a fitted effect of over 55% in size
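Treated cells incubate 48 hr (37 C, 5% CO2), are stained 40 min with Hoechst, and nuclear fluorescence is enumerated; a rise in nuclei with high DNA signal marks re-replication.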
KB-3-1 tox: KB-3-1 parental cell cytotoxicity | KB-3-1 viability, CellTiter-Glo ATP luminescence, 72 h | Potency, µM (titrated, usually from 46.1 µM), hits mostly cytotoxic | 400,000 tested, 1.4% active | AID 1347075; also: % is scaled to controls: 0 for no effect and ±100 for the full control effect; nearly all actives have a fitted effect of over 60% in size
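Cytotoxicity measured as CellTiter-Glo luminescence after 72 h at 37 C. Compound titrations were pinned onto drug-naive KB-3-1 parental adenocarcinoma cells grown in DMEM with 10% FBS, and normalized data fitted to concentration-response curves.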
MCF10A rereplic: inducers of DNA re-replication in MCF 10A breast cells. MCF 10A DNA re-replication, Hoechst nuclear intensity, 48 h. Potency, µM (titrated, usually from 46.1 µM), for the others: at the highest dose activity, positive = re-replication, hits mostly activators. 350,000 tested, 2.9% active; also: % of control where 0% means no effect; nearly all actives have a fitted effect of over 50% in size
KB-V1 MDR tox: kills drug-selected multidrug resistant KB-V1 cells | KB-V1 MDR cells viability, CellTiter-Glo, 72 h | Potency, µM (doses to about 46.1 µM), usual class: cytotoxic | 400,000 tested, 3.4% active; also: % is scaled to controls: 0 for no effect and ±100 for the full control effect; nearly all actives have a fitted effect of over 60% in size
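Cytotoxicity via CellTiter-Glo luminescence after 72 h compound exposure at 37 degrees C. Cells: drug-selected KB-V1 line, DMEM phenol-red free plus 10% FBS. Compounds tested at multiple concentrations; normalized data fitted to concentration-effect curves.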
* marks the source's active call; other numbers are inactive results; i = inactive; ? = inconclusive; / = no result given; [ ] = another dose, or the depositor's remark. A selection: hits, their analogues and other compounds. The true share with any hit is near 7.9%. Calls follow the shape of the dose curve; as a rule, active = well fitted curve in the direction sought with a large enough effect; inconclusive = small, poorly fitted or top-dose-only effect, or another doubt; inactive = no such curve, though single readings can be large; an effect the other way counts as inactive or inconclusive. Potency is read from the fitted curve at half-maximal effect.

SMILES | HT1080 IDH1KD tx | HT1080-NT tox | SW480 rerep | KB-3-1 tox | MCF10A rereplic | KB-V1 MDR tox
COc1ccc2ccccc2c1/C=N/NC(=S)Nc1cc(S(=O)(=O)N2CCOCC2)ccc1N1CCOCC1 | -3% | -2% | ? | ? | ? | i
CCC(C)NC(=O)c1ccc(C2SCC(=O)N2Cc2ccccc2)cc1 (stereo not given) | 0% | -5% | -3% | i | -2% | ?
CN(Cc1ccccc1)c1ccc(C=O)cc1 | / | / | / | i | / | i
CCn1cc(C(c2ccccc2)C(C(C)=O)[N+](=O)[O-])c2ccccc21 (stereo not given) | -11% | ? | 2% | i | ? | ?
O=C(c1cnccn1)N1CCc2c([nH]c3ccccc23)C1c1cccc(Cl)c1 (stereo not given) | -24% | -14% | 21% | ? | 29% | 23µM*
Cc1cc(C)nc(Nc2nc(=O)c3ccccc3s2)n1 | 19% | 10% | -5% | i | -2% | ?
CCN1CCCC1CNCc1cccc(OC)c1OCc1ccc(F)cc1 (stereo not given) | -9% | 1% | 2% | i | 15% | 12µM*
COc1ccccc1C(C[N+](=O)[O-])c1c[nH]c2ccccc12 (stereo not given) | ? | 15µM* | ? | ? | ? | ?
CC(C)CCSc1nnc(Cn2c(=O)sc3ccccc32)n1C | -3% | 9% | 7% | i | 14% | i
O=C(COC(=O)/C=C/c1ccc([N+](=O)[O-])cc1)NC(c1ccccc1)c1ccccc1 | -13% | -14% | 20% | i | 23µM* | i
CC(=O)c1c(C)[nH]c(C(=O)NCCc2ccc(Cl)cc2)c1C | 4% | 2% | -15% | i | 3.7µM* | i
O=C(Nc1cccc(S(=O)(=O)N2CCOCC2)c1)c1ccc(Cl)c([N+](=O)[O-])c1 | -1% | 3% | 16µM* | i | 9.2µM* | i
Cc1ccc(OCC(=O)Nc2ccccc2N2CCCC2)c(C)c1 | -4% | 1% | 5% | i | 67% | i
O=C1C=C(NCCc2cc(Br)c(O)c(Br)c2)C(=O)c2ncccc21 | 10µM* | ? | 3.7µM* | 7.3µM* | ? | 5.8µM*
CCN(CC(=O)Nc1cc(S(=O)(=O)N2CCCCC2)ccc1C)Cc1ccccc1 | ? | -2% | -2% | ? | 21µM* | ?
Cc1ccsc1C(=O)N/N=C/c1ccc2c(c1)OCO2 | ? | ? | -20% | ? | 22% | 18µM*
Cn1nnc2c[n+](CC(=O)c3ccc4ccccc4c3)cc(Br)c21 | 21µM* | ? | ? | ? | ? | i
COc1cc(-c2coc3c(C(=O)NCc4ccccc4)cccc23)ccc1O | ? | 18µM* | / | i | / | i
CCOC(=O)c1c(C)n(-c2ccc(C)cc2)c2ccc(O)c(CN(C)C)c12 | 16µM* | 16µM* | ? | i | ? | i
CCOC(=O)C1CCCN(S(=O)(=O)c2ccc3c4c(cccc24)C(=O)N3CC)C1 (stereo not given) | -9% | -2%[9.24 µM] | 7.3µM* | i | 15% | i
O=C(CCNS(=O)(=O)c1ccc(Cl)cc1)N1CCN(c2ncccn2)CC1 | 0% | 4% | -3% | ? | 6% | ?
O=C(NCc1cccs1)C1CC1 | 17% | 11% | -3% | i | -2% | i
C[C@@H]1CN([C@@H](C)CO)S(=O)(=O)c2ccc(-c3cccc(C#N)c3)cc2O[C@@H]1CN(C)C(=O)c1ccc(F)cc1 | -28% | 26% | / | i | / | i
Cc1cc(S(=O)(=O)N2CCN(c3c(C)cccc3C)CC2)ccc1F | ? | ? | -2% | i | 9% | ?
COc1ccc(N2CCOCC2)c(NC(=O)COc2cccc(C)c2)c1 | 0% | 6% | -4% | i | -1% | 13µM*
SMILES | HT1080 IDH1KD tx | HT1080-NT tox | SW480 rerep | KB-3-1 tox | MCF10A rereplic | KB-V1 MDR tox
COc1cc(-c2nnc(SCC(=O)Nc3ccc4c(c3)OCCO4)o2)cc(OC)c1OC | -9% | -7% | 1% | ? | 1% | i
C=CCN1C(=O)C(CC(=O)Nc2ccc(OC)cc2)N(Cc2ccco2)C1=S (stereo not given) | -4% | -3% | 0% | i | -3% | 21µM*
COc1ccc(NC(=O)C(C)N2CCN(C)CC2)cc1 (stereo not given) | 9% | 19% | -1% | i | 3% | i
Cc1cc(=O)n2c3ccccc3n(CC(O)CN3CCC(C)CC3)c2c1C#N (stereo not given) | -5% | -2% | 1.3µM* | i | 8% | i
CCCCNCCOCCOc1ccc(C)cc1Br | -23% | -30% | ? | i | ? | 16µM*
CN(C)c1ccc(/C=N/N=C/c2ccccc2O)cc1 | 15% | 6% | -6% | i | 11% | i
O=C(C1CCCN(S(=O)(=O)c2cccc3nsnc23)C1)N1CCN(c2ccccc2)CC1 (stereo not given) | / | / | / | ? | / | i
COc1cccc(NC(=S)N2CCN(C/C=C/c3ccccc3)CC2)c1 | ? | 13µM* | 1% | i | 5% | ?
CC(C)C(NC(=O)Cc1ccccc1[N+](=O)[O-])C(C)C | 1% | 2% | 5% | i | -65% | ?
COc1cccc(C2CC(=O)Nc3cc(OC)c(OC)cc32)c1 (stereo not given) | 9% | -2% | ? | i | -16% | i
COc1ccc(C2=CC(c3c(C)nn(-c4ccccc4)c3Cl)n3nnnc3N2)cc1OC (stereo not given) | ? | ? | ? | 16µM* | ? | 21µM*
Cc1c(Cl)cccc1NC(=O)Nc1cnccn1 | -2% | 2% | -1% | 16µM* | 10% | ?
COc1ccc(-c2ccccc2[C@H]2[C@@H]3C=CC[C@@H](C)[C@@H]3C(=O)N2Cc2ccccc2)cc1 | ? | ? | ? | i | 23µM* | i
Cn1c(CN2CCCCC2)nc2cc(NC(=O)c3ccccc3)ccc21 | -2% | 12% | 5% | i | -5% | 8.2µM*
O=C1/C(=C/c2cccnc2)CCc2c1[nH]c1ccccc21 | 13µM* | 15µM* | 21µM* | i | ? | 13µM*
CC1CCc2cc(F)ccc2N1C(=O)CSc1nnc2c(n1)[nH]c1ccccc12 (stereo not given) | ? | -1% | 2% | i | ? | 16µM*
Oc1c(Cl)cc(Cl)cc1/C=N/Nc1ncc(Br)cn1 | ? | ? | 0.16µM* | ? | ? | i
CCOC(=O)c1c(NC(=O)c2ccco2)sc2c1CCCCC2 | 4% | 2% | 0% | i | ? | i

Screening results (PubChem)
